Drawing on PubChem BioAssay (NCATS), this text covers Potency and outcome for ten compounds.

Assay [1] has as its target Ubiquitin carboxyl-terminal hydrolase 2 (Homo sapiens) (UniProt O75604). In words: qHTS Validation Assay for Inhibitors of Ubiquitin-specific Protease USP2a Using CHOP2 as the Reporter (AID 463106). The method, boiled down: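 Fluorescence read-out at Ex 485nm/Em 531nm after 60min RT, following addition of 25nM Ub-CHOP2 plus 25nM reporter substrate to USP2 core (10nM) pretreated 30min with compound. Data normalized to NEM full inhibition; concentration-response curves fitted.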
(In general: In qHTS, concentration-response curves come from the screen itself.)

The target of assay [2] is DNA polymerase III PolC-type (Bacillus subtilis (strain 168)) (UniProt P13267). The experiment in a line: qHTS Validation Assay for the Inhibitors of DNA Replication in Gram-Positive Bacteria (AID 485295). Further: potency means the concentration at half of the fitted maximal effect. In outline: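 Reconstituted B. subtilis Pol III holoenzyme (PolC, beta clamp, SSB, primase) preincubated with compound, then M13Gori single-stranded circular template with dNTPs/NTPs added; room temperature reaction. Stopped with EDTA/PicoGreen; dsDNA fluorescence read, EDTA as full-inhibition control.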
Chain of DNA polymerase III PolC-type (Bacillus subtilis (strain 168)) (P13267 whole entry, looked up): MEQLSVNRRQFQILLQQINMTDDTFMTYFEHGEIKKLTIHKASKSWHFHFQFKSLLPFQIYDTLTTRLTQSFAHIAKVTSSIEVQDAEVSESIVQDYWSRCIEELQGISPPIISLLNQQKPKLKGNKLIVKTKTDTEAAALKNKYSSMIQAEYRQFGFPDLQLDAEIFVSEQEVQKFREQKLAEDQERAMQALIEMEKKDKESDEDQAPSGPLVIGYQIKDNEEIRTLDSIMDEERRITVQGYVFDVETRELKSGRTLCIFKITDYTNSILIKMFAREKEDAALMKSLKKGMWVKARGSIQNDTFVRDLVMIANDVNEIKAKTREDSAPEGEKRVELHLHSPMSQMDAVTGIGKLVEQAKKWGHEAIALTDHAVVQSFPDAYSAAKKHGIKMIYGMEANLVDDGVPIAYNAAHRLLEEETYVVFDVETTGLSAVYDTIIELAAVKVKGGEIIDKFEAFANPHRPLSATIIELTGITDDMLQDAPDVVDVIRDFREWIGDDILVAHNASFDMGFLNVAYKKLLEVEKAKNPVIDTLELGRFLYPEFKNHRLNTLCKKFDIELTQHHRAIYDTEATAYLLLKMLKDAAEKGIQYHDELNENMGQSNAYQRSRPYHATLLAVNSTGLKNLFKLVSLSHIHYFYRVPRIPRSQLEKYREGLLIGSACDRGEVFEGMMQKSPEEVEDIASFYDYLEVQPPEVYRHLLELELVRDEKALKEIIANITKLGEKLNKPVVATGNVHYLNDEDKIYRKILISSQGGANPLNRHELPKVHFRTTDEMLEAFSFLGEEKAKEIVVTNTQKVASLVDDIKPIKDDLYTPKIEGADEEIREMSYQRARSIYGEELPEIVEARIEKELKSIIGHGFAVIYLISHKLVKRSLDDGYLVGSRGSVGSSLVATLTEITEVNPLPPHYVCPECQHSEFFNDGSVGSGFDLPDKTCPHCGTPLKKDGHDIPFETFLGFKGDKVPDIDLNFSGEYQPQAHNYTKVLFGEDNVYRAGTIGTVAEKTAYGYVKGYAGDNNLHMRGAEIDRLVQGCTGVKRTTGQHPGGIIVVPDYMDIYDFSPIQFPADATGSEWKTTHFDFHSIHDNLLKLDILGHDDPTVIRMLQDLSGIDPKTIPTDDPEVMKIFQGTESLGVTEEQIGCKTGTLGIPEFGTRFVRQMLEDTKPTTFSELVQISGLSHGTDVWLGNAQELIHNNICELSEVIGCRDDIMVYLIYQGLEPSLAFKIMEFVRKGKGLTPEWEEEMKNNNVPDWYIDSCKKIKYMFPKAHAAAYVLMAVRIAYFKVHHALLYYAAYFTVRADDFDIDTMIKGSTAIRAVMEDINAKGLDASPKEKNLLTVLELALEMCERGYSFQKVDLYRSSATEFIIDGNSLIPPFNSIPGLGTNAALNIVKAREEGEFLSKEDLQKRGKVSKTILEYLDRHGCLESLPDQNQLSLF

For assay [3], the target named is Tumor susceptibility gene 101 protein (Homo sapiens) (UniProt Q99816). The experiment in a line: qHTS Validation Assay for Iinhibitors of HIV-1 Budding by Blocking the Interaction of PTAP/TSG101 (AID 485342; calls by dose curve). The method, boiled down: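 Tsg101 binding domain (10 uM) with FITC-labeled PTAP peptide (50 nM) in HEPES pH 7.5 buffer, 20 min at r.t. with compounds. Binding measured by fluorescence polarization.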
Chain of Tumor susceptibility gene 101 protein (Homo sapiens) (Q99816 whole entry, looked up, the tested form may be a part): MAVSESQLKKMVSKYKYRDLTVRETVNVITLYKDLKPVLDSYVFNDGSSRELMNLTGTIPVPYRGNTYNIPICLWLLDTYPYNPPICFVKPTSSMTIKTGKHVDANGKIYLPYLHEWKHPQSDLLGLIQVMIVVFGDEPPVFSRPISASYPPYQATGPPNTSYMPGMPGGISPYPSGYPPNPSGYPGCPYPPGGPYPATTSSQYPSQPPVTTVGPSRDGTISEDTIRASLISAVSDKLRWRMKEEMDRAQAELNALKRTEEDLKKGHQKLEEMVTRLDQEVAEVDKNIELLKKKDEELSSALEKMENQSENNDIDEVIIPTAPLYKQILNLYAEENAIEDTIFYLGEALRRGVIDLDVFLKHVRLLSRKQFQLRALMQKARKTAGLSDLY

Assay [4] has as its target Beta-2 adrenergic receptor (Homo sapiens) (UniProt P07550). In words: qHTS validation assay of beta-arrestin-biased ligands of beta2-adrenergic receptor (AID 485366). In outline:
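qHTS, Tango cells, 1500 cells/well, DMEM + 1% FBS. Cpd 18 hr at 37 degrees C. Luciferin/ATP/CoA detection mix, 15 min RT, luminescence read. %Activity from corrected signal; CRC fit, curve class.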

Assay [5] is described as follows: Quantitative high throughput screen for delayed death inhibitors of the malarial parasite plastid, 96 hour incubation (AID 488745). Further: nearly all actives have a fitted effect of over 70% in size. Further: potency means the concentration at half of the fitted maximal effect. In outline:
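Readout is firefly luciferase luminescence from an integrated reporter in P. falciparum; lower signal marks inhibited growth. Cultures at 2% hematocrit and 0.1% parasitemia were treated with compound across two generations (96 h, 37 C, 5% CO2).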

Assay [6] concerns the target Thioredoxin reductase 1, cytoplasmic (Rattus norvegicus) (UniProt O89049). The experiment in a line: qHTS Assay for Substrates of Mammalian Selenoprotein Thioredoxin Reductase 1 (TrxR1) (AID 488772).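 Further: series mostly up to about 57 µM; a drop in NADPH fluorescence below the no-compound background marks a TrxR1 substrate.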 In outline:
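In this dual-purpose format, potential substrates are identified from the first fluorescence read after selenite addition, not from the 8-minute delta. Rat enzyme is preincubated with NADPH and then with compound at ~22 deg C.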

Assay [7] has the same target. The experiment in a line: qHTS Assay for Inhibitors of Mammalian Selenoprotein Thioredoxin Reductase 1 (TrxR1) (AID 488773). Further: nearly all actives have a fitted effect of over 40% in size. Further: potency means the concentration at half of the fitted maximal effect. To be noted: Potency: inhibition. The method, boiled down:
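Inhibition is scored from the loss of NADPH fluorescence between first and last reads of an 8-min kinetic run. Selenite (400 uM) was the substrate, added after 15 min compound preincubation at room temperature.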

Assay [8] has as its target Flap endonuclease 1 (Homo sapiens) (UniProt P39748). In words: qHTS Validation Assay for the Inhibitors of Human Flap endonuclease 1 (FEN1) (AID 488816). Further: potency means the concentration at half of the fitted maximal effect. The method, boiled down:
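Enzyme reagent 10 nM; cpds pinned; 15 min RT preinc.; substrate 50 nM final; reads t=0 and 15 min; no-enzyme buffer wells as neg. control; normalized data, 4-parameter Hill fit.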

Assay [9] concerns the target M-phase phosphoprotein 8 (Homo sapiens) (UniProt Q99549). In words: qHTS Validation Assay for Inhibitors for MPP8 Chromodomain Interactions with Methylated Histone Tails (AID 488949). Further: nearly all actives have a fitted effect of over 55% in size. Further: potency means the concentration at half of the fitted maximal effect. The method, boiled down:
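MPP8 (50 nM) was pre-bound to 50 nM biotinylated H3(1-18)K9me3 peptide in PBS pH 7.4 with 0.01% Tween-20. Compounds were then added for 30 min at room temperature, and complex disruption was read by AlphaScreen with streptavidin donor and nickel-chelate acceptor beads.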

Assay [10] has as its target Chromobox protein homolog 1 (Homo sapiens) (UniProt P83916). In words: qHTS Validation Assay for Inhibitors of HP1-beta Chromodomain Interactions with Methylated Histone Tails (AID 488953). Further: nearly all actives have a fitted effect of over 50% in size. Further: potency means the concentration at half of the fitted maximal effect. In outline: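 Disruption of preformed HP1-beta:H3K9me3 peptide complexes (both 50 nM, PBS pH 7.4 with 0.01% Tween-20) is measured by AlphaScreen after 30 min compound exposure at room temperature, using streptavidin donor and nickel chelate acceptor beads at 10 ug/mL final.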

The target in assay [11] is Methanococcus maripaludis chaperonin (MmCpn) (UniProt Q6LX38). In words: High-Throughput Screening for Modulators of Cytosolic Chaperonin Activity: MmCpn Primary Screen (AID 488978).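 Further: 50 nM MmCpn enzyme hydrolysing 30 µM ATP at 37 °C.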 In outline: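 MmCpn at 50 nM final was preincubated 5 min at RT with compound. ATP was then added at 30 uM final for 10 min at 37 C. ADP formed was detected by Transcreener HTRF (665/590 nm).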
Chain of Methanococcus maripaludis chaperonin (MmCpn) (Q6LX38 1-543): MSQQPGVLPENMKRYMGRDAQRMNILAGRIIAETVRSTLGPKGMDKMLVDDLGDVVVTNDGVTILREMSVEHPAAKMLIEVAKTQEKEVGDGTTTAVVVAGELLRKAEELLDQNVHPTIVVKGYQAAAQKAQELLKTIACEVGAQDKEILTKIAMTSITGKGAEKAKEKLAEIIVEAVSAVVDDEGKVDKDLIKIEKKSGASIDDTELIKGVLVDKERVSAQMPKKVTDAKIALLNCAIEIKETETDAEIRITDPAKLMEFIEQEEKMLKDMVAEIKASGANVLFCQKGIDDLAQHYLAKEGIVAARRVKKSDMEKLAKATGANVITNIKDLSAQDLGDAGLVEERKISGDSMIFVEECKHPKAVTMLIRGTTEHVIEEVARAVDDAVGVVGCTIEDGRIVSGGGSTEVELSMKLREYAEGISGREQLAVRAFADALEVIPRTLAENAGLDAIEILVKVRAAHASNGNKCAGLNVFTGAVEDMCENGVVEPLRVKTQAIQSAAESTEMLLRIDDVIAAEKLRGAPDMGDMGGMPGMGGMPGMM

Assay [12] has as its target Transient receptor potential cation channel subfamily V member 1 (Homo sapiens) (UniProt Q8NER1). The experiment in a line: HTS Assay for Compounds that Act as Enhancers of the Vanilloid Receptor 1 (AID 488979). The method, boiled down:
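TRPV1 cells loaded with Fluo-8 calcium dye; compound added and Ca2+ signal (ex 480/em 520 nm) followed 3 min, then capsaicin at EC20 added and read 2 more min to detect enhancement.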

The target of assay [13] is Thyrotropin receptor (Homo sapiens) (UniProt P16473). The experiment in a line: qHTS Assay for Antagonists of the Thyroid Stimulating Hormone Receptor (AID 488980). Further: series mostly up to about 58 µM. The method, boiled down:
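TSHR-transfected HEK293 cells (2000/well) in HEPES-buffered HBSS with 70 uM RO 20-1724 were stimulated with 4 nM TSH (EC80, final) in the presence of compound. cAMP was measured by HTRF competition after lysis and 30 min at RT.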

A short description of assay [14]: Validation screen for inhibitors of Lassa infection (AID 463096; calls by dose curve; further: potency means the concentration at half of the fitted maximal effect).
Assay [15] is described as follows: Validation screen for small molecules that induce DNA re-replication in MCF 10A normal breast cells (AID 463097). Further: nearly all actives have a fitted effect of over 60% in size. Further: potency means the concentration at half of the fitted maximal effect. The method, boiled down: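 MCF 10A cells exposed to compound 48 hr at 37 C, 5% CO2, then Hoechst-stained 40 min. Laser-scanning imaging of nuclear DNA content (405 nm ex, 500-530 nm em); re-replication scored as rise in nuclei with elevated fluorescence intensity.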

Assay [16] is described as follows: qHTS Validation Assay to Find Inhibitors of Chronic Active B-Cell Receptor Signaling (AID 485345; active means well fitted curve in the direction sought with a large enough effect in the main read-out, with a control signal flat, not every such curve was filed as active). In outline: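 TMD8 ABC-DLBCL cells stably carrying doxycycline-inducible IkappaBalpha–green luciferase fusion plus unfused red luciferase; compounds 46 uM to 3 nM, 4 h at 37C with doxycycline. Corrected green/red luminescence ratio normalized to 10 uM MG-132 and basal cell wells; curves fitted.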

In assay [17] the target is ATP-dependent 6-phosphofructokinase (Trypanosoma brucei brucei) (UniProt O15648). The experiment in a line: qHTS Validation Assay to Find Inhibitors of T. brucei phosphofructokinase (AID 485368). Further: potency means the concentration at half of the fitted maximal effect. The method, boiled down: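 Luminescent ADP detection measures PFK turnover of fructose-6-phosphate (0.5 mM) with ATP (0.1 mM) at pH 8.0. Reaction runs 45 min at room temperature with 1.25 nM enzyme; inhibitors tested as titrations up to 57 uM.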
Chain of ATP-dependent 6-phosphofructokinase (Trypanosoma brucei brucei) (O15648 whole entry, looked up): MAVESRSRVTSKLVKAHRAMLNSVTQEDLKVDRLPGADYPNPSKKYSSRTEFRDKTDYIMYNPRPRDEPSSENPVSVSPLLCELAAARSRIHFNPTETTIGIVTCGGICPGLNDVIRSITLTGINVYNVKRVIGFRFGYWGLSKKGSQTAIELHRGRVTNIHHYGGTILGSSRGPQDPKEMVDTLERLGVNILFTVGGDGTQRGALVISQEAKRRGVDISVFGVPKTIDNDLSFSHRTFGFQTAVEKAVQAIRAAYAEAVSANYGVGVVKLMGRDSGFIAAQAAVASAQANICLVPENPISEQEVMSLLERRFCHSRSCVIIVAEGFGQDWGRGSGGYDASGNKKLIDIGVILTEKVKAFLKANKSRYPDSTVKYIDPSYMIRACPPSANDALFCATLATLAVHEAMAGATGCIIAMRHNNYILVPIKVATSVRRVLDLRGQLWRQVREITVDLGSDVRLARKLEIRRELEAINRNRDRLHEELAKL

The nature of assay [18]: Quantitative high throughput screen for delayed death inhibitors of the malarial parasite plastid, 48 hour incubation (AID 488752). Further: nearly all actives have a fitted effect of over 65% in size. Further: potency means the concentration at half of the fitted maximal effect. In outline: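 First, compound was pinned into RPMI 1640 medium containing 0.5% Albumax. Next, reporter-parasite-infected erythrocytes were added to 2% hematocrit and 0.1% parasitemia. After 48 h at 37 C under 5% CO2, luciferase detection reagent was added and luminescence read.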

Assay [19] has as its target D(1A) dopamine receptor (Homo sapiens) (UniProt P21728). The experiment in a line: HTS Assay for Allosteric Agonists of the Human D1 Dopamine Receptor: Primary Screen for Agonists (AID 488981). Further: potency means the concentration at half of the fitted maximal effect. In outline:
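Tetracycline-induced HEK293 Trex D1 cells with forced coupling to calcium, loaded with no-wash calcium dye; kinetic fluorescence read 180 s after compound addition for agonism, then a further 180 s after an EC20 dopamine challenge for potentiation.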

Results filed as inconclusive are left out. Active and inactive are the calls of the source. Unless noted, the call rests on the fitted dose curve; in most records, active means well fitted curve in the direction sought with a large enough effect; inconclusive means small, poorly fitted or top-dose-only effect, or another doubt; inactive means no such curve, though single readings can be large; an effect the other way counts as inactive or inconclusive.

Chain of Ubiquitin carboxyl-terminal hydrolase 2 (Homo sapiens) (O75604 whole entry, looked up): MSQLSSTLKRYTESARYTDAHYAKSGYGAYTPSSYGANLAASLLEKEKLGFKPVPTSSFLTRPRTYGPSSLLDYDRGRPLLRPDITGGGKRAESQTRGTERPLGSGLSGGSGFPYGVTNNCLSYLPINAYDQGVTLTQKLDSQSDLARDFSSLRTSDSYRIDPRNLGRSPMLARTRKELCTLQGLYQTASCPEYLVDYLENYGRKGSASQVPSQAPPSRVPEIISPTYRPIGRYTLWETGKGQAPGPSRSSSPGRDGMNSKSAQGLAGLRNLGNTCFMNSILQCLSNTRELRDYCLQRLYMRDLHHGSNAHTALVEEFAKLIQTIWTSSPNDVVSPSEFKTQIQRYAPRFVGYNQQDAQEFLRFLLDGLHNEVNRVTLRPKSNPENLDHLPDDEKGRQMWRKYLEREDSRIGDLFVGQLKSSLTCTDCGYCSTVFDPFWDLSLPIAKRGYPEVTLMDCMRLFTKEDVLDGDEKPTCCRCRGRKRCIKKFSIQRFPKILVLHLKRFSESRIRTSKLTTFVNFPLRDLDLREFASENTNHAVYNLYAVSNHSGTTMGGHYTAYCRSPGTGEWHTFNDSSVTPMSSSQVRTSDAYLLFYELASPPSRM
Chain of Flap endonuclease 1 (Homo sapiens) (P39748 whole entry, looked up): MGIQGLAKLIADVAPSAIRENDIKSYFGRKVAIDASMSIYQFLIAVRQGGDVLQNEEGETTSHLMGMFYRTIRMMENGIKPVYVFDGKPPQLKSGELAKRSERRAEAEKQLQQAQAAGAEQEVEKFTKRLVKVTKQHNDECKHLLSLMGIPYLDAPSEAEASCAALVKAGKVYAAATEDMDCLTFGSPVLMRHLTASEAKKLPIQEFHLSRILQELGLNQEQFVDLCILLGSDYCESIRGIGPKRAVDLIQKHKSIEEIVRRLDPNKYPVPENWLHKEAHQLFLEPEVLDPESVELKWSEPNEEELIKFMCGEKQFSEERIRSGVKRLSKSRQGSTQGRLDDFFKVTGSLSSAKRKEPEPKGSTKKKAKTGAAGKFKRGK
Chain of Chromobox protein homolog 1 (Homo sapiens) (P83916 whole entry, looked up): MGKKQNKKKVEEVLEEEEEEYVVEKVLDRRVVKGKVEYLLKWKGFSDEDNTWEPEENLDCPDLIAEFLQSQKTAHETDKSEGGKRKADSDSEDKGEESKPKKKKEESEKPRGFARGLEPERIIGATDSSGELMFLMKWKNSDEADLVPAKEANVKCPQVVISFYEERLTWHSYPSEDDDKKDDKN
Chain of Beta-2 adrenergic receptor (Homo sapiens) (P07550 whole entry, looked up): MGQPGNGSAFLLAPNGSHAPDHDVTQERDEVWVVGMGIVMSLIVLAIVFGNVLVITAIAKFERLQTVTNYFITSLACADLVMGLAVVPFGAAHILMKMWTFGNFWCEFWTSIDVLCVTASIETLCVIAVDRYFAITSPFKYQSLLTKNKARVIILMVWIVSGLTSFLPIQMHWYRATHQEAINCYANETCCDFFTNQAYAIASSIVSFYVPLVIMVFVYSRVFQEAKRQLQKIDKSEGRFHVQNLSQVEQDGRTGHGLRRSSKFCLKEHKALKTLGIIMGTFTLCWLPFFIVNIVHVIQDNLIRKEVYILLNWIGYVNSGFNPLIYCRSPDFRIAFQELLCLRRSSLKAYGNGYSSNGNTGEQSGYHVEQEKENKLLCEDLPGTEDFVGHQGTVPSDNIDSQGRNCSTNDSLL
Chain of D(1A) dopamine receptor (Homo sapiens) (P21728 whole entry, looked up): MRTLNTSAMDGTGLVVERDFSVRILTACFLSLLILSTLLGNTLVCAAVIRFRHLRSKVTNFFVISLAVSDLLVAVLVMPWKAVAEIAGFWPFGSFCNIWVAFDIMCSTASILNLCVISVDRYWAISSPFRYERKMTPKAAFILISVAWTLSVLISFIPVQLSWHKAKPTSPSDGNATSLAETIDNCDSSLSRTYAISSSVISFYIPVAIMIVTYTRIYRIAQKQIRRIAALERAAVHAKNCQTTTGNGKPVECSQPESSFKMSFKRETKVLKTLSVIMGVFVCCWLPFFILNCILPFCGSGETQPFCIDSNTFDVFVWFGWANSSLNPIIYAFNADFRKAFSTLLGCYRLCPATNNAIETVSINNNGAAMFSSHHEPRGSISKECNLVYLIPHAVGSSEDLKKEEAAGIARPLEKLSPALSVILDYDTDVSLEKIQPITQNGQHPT

As to `CCCCCCCCCCCCCC(=O)O[C@@H]1[C@@H](C)[C@@]2(O)[C@@H](C=C(CO)C[C@@]3(O)C(=O)C(C)=C[C@@H]23)C2C(C)(C)[C@@]21OC(C)=O` (stereo partly drawn), the Potency entry in [1], in [2], in assay [7], in assay [8], in assay [9] and in [10] was “inactive” in each case. In addition, the compound was called inactive in assay [3], in [4], in assay [6], in assay [11], in [12] and in assay [13]. Also, in assay [5], the Potency was 11.7 µM (active).

On to `CN(N=O)c1cc(O)ccc1O`, for which the Potency result in assay [14], in [15], in assay [1], in assay [16], in assay [18] and in assay [19] was “inactive” throughout. Also, the Potency in assay [2] was 23.8 µM (active); in assay [17] it was 7.57 µM (active); in [7], 0.752 µM (active); in assay [9] it was 8.91 µM (active); in assay [10], 50.1 µM (active). Besides, the call in [3], in assay [4], in assay [6], in assay [11], in assay [12] and in assay [13] was inactive.

`CCCN1CCCC2Cc3[nH]ncc3CC21` (stereo not drawn): the Potency entry in [14], in [15], in [5], in [18] and in assay [9] was “inactive” throughout. For the same compound, the outcome in assay [12] and in [13] was inactive.

`CNc1ccc2oc(C[C@H]3O[C@@]4(CC[C@H]3C)O[C@H]([C@H](C)C(=O)c3ccc[nH]3)[C@H](C)C[C@H]4C)nc2c1C(=O)O`: the Potency was 7.08 µM (active) in [14]; 1.58 µM (active) in [15]; 0.104 µM (active) in assay [5]; 2.33 µM (active) in assay [18]; 0.006 µM (active) in [10]; 0.398 µM (active) in [19]. Also, the Potency result in assay [1], in assay [2], in assay [7], in assay [8] and in assay [9] was “inactive” throughout. Moreover, the compound was classed as inactive in assay [3], in assay [4], in [6] and in assay [11].

`Oc1ccc2c3c1O[C@H]1c4[nH]c5ccccc5c4C[C@@]4(O)C(C2)N(CC2CC2)CCC314` (stereo partly drawn): the Potency in [14] is 11.2 µM (active). Besides, the Potency result in assay [15], in assay [1], in assay [2], in [17], in assay [7] and in assay [8] was “inactive” in each case. In addition, the Potency entry in assay [9] and in assay [10] was “inactive” each time. The outcome in [3], in assay [4], in assay [6], in assay [11] and in assay [13] was inactive.

With `N#CC(C#N)=Cc1cc(O)c(O)c(O)c1`, the Potency result in assay [14], in assay [15] and in assay [18] was “inactive” throughout. Moreover, the Potency in assay [9] is 39.8 µM (active). Also, the outcome in assay [12] and in assay [13] was inactive.

Turning to `C=CCN1CC[C@]23c4c5ccc(O)c4O[C@@H]2/C(=N/N=C2\CC[C@@]4(O)C6Cc7ccc(O)c8c7[C@@]4(CCN6CC=C)[C@@H]2O8)CC[C@@]3(O)C1C5`, the Potency is 15.8 µM (active) in assay [15], 2.94 µM (active) in assay [5], 3.29 µM (active) in assay [18] and 11.9 µM (active) in assay [7]. Besides, the Potency entry in assay [1], in [2], in assay [16], in assay [17], in assay [8] and in assay [9] was “inactive” in each case. In addition, in assay [19], the Potency entry is “inactive”. Further, the compound was classed as inactive in [3], in assay [4], in [6], in assay [11], in assay [12] and in assay [13].

Take `CN1CCc2cc(O)cc3c2[C@H]1Cc1ccc(O)c(O)c1-3`: the Potency result in assay [1], in [2], in [16] and in assay [19] was “inactive” each time. Besides, the result in assay [3], in assay [4], in [6] and in [11] was inactive. In addition, the Potency in assay [7] was 13.4 µM (active); in [8] it was 3.77 µM (active); in assay [10], 1.34 µM (active).

For `CCN(CC)c1ncnc2c1ncn2[C@@H]1O[C@H](COP(=O)(O)OP(=O)(O)C(Br)(Br)P(=O)(O)O)[C@@H](O)[C@H]1O`, the Potency entry in [14], in assay [15], in assay [5], in assay [18] and in assay [9] was “inactive” throughout. Moreover, the result in assay [12] and in assay [13] was inactive.

As to `Nc1ccc(CCN2CCN(c3cccc(C(F)(F)F)c3)CC2)cc1`, the Potency result in assay [14], in assay [15], in assay [1], in assay [2], in [16] and in assay [17] was “inactive” throughout. In addition, the Potency result in [18], in [7], in assay [8] and in [9] was “inactive” throughout. Further, the compound was classed as inactive in assay [3], in [4], in assay [6], in assay [11], in assay [12] and in assay [13].
